Where “and” joins values, the source holds several entries; their conditions need not be identical. Equal values may be shown once. About 2,000 (36%) of roughly 5,500 compounds were called active. Inconclusive results (about 18%) are left out. Cut-off read from the data, not from the text of the source: active = normalized growth mostly below about 0.91 (no sharp cut-off); inconclusive = no clear call, values can overlap the other calls; inactive = mostly above about 0.92. The list shows a part of the results.
Test: chemical genetic growth profiling, strain panel (AID 1159580);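 note: tested at 20 µM; growth read once vehicle control cultures reached saturation at 30 °C; 1 = growth at the plate median or of vehicle wells; lower values mean less growth of the strain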
Settings: S. cerevisiae deletion strains, growth OD

Measured: normalized growth

CCOC(=O)NNc1nncc2ccccc12
inactive: locus YAL013W, strain DEP1, stronger effect = lower value 0.992 | locus YAL021C, strain ccr4, stronger effect = lower value 1 | locus YAL026C, strain drs2, stronger effect = lower value 1.03 | locus YAL030W, strain snc1, stronger effect = lower value 1.02 | locus YBL061C, strain skt5, stronger effect = lower value 1.01 | locus YBR009C, strain hhf1, stronger effect = lower value 0.973 | locus YBR021W, strain FUR4, stronger effect = lower value 0.964 | locus YBR023C, strain chs3, stronger effect = lower value 1.02 | locus YBR171W, strain sec66, stronger effect = lower value 1.01 | locus YBR229C, strain ROT2, stronger effect = lower value 0.991 | locus YBR231C, strain swc5, stronger effect = lower value 0.993 | locus YBR279W, strain paf1, stronger effect = lower value 1.02 | locus YCL011C, strain gbp2, stronger effect = lower value 1.04 | locus YCL016C, strain dcc1, stronger effect = lower value 1.03 | locus YCL029C, strain bik1, stronger effect = lower value 0.97 | locus YCL061C, strain MRC1, stronger effect = lower value 0.994 | locus YCL069W, strain vba3, stronger effect = lower value 1.02 | locus YCR088W, strain abp1, stronger effect = lower value 1.01 | locus YDL005C, strain med2, stronger effect = lower value 1.03 | locus YDL035C, strain GPR1, stronger effect = lower value 0.978 | locus YDL040C, strain nat1, stronger effect = lower value 0.996 | locus YDL074C, strain BRE1, stronger effect = lower value 1.01 | locus YDL101C, strain DUN1, stronger effect = lower value 0.991 | locus YDL134C, strain PPH21, stronger effect = lower value 0.979 | locus YDL185W, strain tfp1, stronger effect = lower value 0.983 | locus YDL192W, strain arf1, stronger effect = lower value 0.98 | locus YDR001C, strain nth1, stronger effect = lower value 1.01 | locus YDR069C, strain doa4, stronger effect = lower value 0.985 | locus YDR101C, strain arx1, stronger effect = lower value 0.993 | locus YDR137W, strain rgp1, stronger effect = lower value 1.03 | locus YDR150W, strain NUM1, stronger effect = lower value 1 | locus YDR159W, strain sac3, stronger effect = lower value 0.94 | locus YDR162C, strain NBP2, stronger effect = lower value 0.987 | locus YDR195W, strain ref2 0.981 | locus YDR297W, strain sur2, stronger effect = lower value 1 | locus YDR318W, strain mcm21, stronger effect = lower value 0.974 | locus YDR334W, strain swr1, stronger effect = lower value 1.03 | locus YDR335W, strain msn5, stronger effect = lower value 1.01 | locus YDR388W, stronger effect = lower value 0.973 | locus YDR392W, strain spt3, stronger effect = lower value 0.998 | locus YDR502C, strain sam2, stronger effect = lower value 0.969 | locus YEL003W, strain gim4, stronger effect = lower value 0.998 | locus YEL037C, strain rad23, stronger effect = lower value 1.02 | locus YEL061C, strain CIN8 (second series), stronger effect = lower value 1 | locus YEL061C, strain CIN8, stronger effect = lower value 1 | locus YER015W, strain faa2, stronger effect = lower value 1.01 | locus YER016W, strain bim1, stronger effect = lower value 1.02 | locus YER110C, stronger effect = lower value 0.972 | locus YER111C, strain swi4, stronger effect = lower value 1.01 | locus YER155C, strain BEM2 (second series), stronger effect = lower value 1 | locus YER155C, strain BEM2, stronger effect = lower value 0.99 | locus YER167W, strain BCK2, stronger effect = lower value 0.989 | locus YFR010W, strain ubp6, stronger effect = lower value 0.979 | locus YGL078C, strain dbp3, stronger effect = lower value 0.98 | locus YGL086W, strain mad1, stronger effect = lower value 0.995 | locus YGL167C, strain pmr1, stronger effect = lower value 1 | locus YGL173C, strain kem1, stronger effect = lower value 0.972 | locus YGL227W, strain vid30, stronger effect = lower value 1.02 | locus YGL240W, strain doc1, stronger effect = lower value 0.998 | locus YGL248W, strain PDE1, stronger effect = lower value 1 | locus YGL253W, strain hxk2, stronger effect = lower value 1.02 | locus YGR135W, strain pre9, stronger effect = lower value 0.97 | locus YGR229C, strain SMI1, stronger effect = lower value 0.984 | locus YGR252W, strain gcn5, stronger effect = lower value 0.962 | locus YHR013C, strain ard1, stronger effect = lower value 1.02 | locus YHR027C, strain rpn1, stronger effect = lower value 0.993 | locus YHR030C, strain SLT2, stronger effect = lower value 0.99 and 0.966 | locus YHR079C, strain IRE1 (second series), stronger effect = lower value 0.983 | locus YHR079C, strain IRE1, stronger effect = lower value 0.982 | locus YHR094C, strain hxt1, stronger effect = lower value 0.973 | locus YHR129C, strain ARP1, stronger effect = lower value 0.999 | locus YHR142W, strain chs7, stronger effect = lower value 1.04 | locus YHR200W, strain rpn10, stronger effect = lower value 0.981 | locus YIL066C, strain RNR3, stronger effect = lower value 0.987 | locus YIL073C, strain SPO22, stronger effect = lower value 0.913 | locus YIL125W, strain kgd1, stronger effect = lower value 0.987 | locus YIR030C, strain dcg1, stronger effect = lower value 0.977 | locus YJL092W, strain hpr5, stronger effect = lower value 1.01 | locus YJL095W, strain BCK1 (second series), stronger effect = lower value 1.02 | locus YJL095W, strain BCK1, stronger effect = lower value 1.04 and 0.976 | locus YJL115W, strain asf1, stronger effect = lower value 1.03 | locus YJL129C, strain trk1, stronger effect = lower value 1.02 | locus YJL134W, strain LCB3, stronger effect = lower value 0.994 | locus YJL154C, strain vps35, stronger effect = lower value 1.01 | locus YJL164C, strain tpk1, stronger effect = lower value 0.993 | locus YJL166W, strain qcr8, stronger effect = lower value 0.983 | locus YJL168C, strain set2, stronger effect = lower value 0.981 | locus YJL187C, strain SWE1 (second series), stronger effect = lower value 1 | locus YJL187C, strain SWE1, stronger effect = lower value 1.02 | locus YJR043C, strain POL32, stronger effect = lower value 0.952

Reference: PubChem BioAssay AID1159580 (chemical genetic matrix, 2015)
